Laboratory results from ChEMBL document CHEMBL3988442, “University of Dundee, Small-Polar-MMV Screening Library” (2021).
The campaign covered roughly 48,000 compounds. About 13,000 (27%) showed an effect of 50% or more. Some of the results follow.

Each compound was assayed on Wolbachia pipientis (assay: Anti-Wolbachia Cell-Based Screen). Conditions: 5 µM.
Type: functional
Set-up: scale not given: in the data most compounds retested in dose-response had high values
In the case of `COC[C@]12COC[C@H]1CN(Cc1ccc3ccccc3n1)C2.O=C(O)C(F)(F)F.O=C(O)C(F)(F)F`, the “Percent Effect” value is reported as -16.09%.
`Cc1noc(C)c1CN1C[C@@H]2CN(C(=O)c3cnccn3)C[C@@H]2C1.O=C(O)C(F)(F)F` was tested, and the “Percent Effect” value was 12.22%.
For `NCC1(c2cccc(C(F)(F)F)c2)CCOCC1`, the “Percent Effect” value was -0.8853%.
`Cc1ccc2c(n1)N(CC1CC1)CCN(Cc1ccco1)C2.O=C(O)C(F)(F)F.O=C(O)C(F)(F)F` was tested, and the “Percent Effect” value was 13.96%.
In the case of `CCc1noc(CC)c1CC(=O)N1CCCC(N2CCCCC2)C1` (stereo not given), the “Percent Effect” value is reported as -13.04%.
`Cc1cccc(CN2CCC3(CCN(c4cccnc4)C3=O)C2)n1.O=C(O)C(F)(F)F.O=C(O)C(F)(F)F` (stereo not given) was tested, and the “Percent Effect” value was -4.819%.
With `O=C(O)C(F)(F)F.O=C1[C@H]2CN(Cc3cccs3)C[C@H]2CN1c1cncnc1` the “Percent Effect” value was 0.1136%.
For `CCCN1CCN(C(=O)c2cnccc2C)[C@H]2CS(=O)(=O)C[C@H]21`, the “Percent Effect” value was -10.68%.
`O=C(O)C(F)(F)F.c1cnc(N2CCOCC3(CCCN(Cc4cc[nH]n4)C3)C2)nc1` (stereo not given) was tested, and the “Percent Effect” value was -14.28%.
With `CN1CCN(C(=O)c2cn(Cc3ccccc3)c3ncccc23)CC1` the “Percent Effect” value was 129.1%.
In the case of `Cl.FC(F)(F)c1nc(C2CCCNC2)no1` (stereo not given), the “Percent Effect” value is reported as 113.6%.
`CCS(=O)(=O)N1CCc2ccc(NC(=O)Nc3cccc(C#N)c3)cc21` was tested, and the “Percent Effect” value was 97.92%.
`Cc1cccc(CN2CC3C[C@]3(NC(=O)c3cccc(F)c3)C2)n1.O=C(O)C(F)(F)F` (stereo not given in full) was tested, and the “Percent Effect” value was -4.676%.
With `Cn1ncc2c(N3CCCN4CCC[C@H]4C3)nc(C(C)(C)C)nc21` the “Percent Effect” value was 135.6%.
In the case of `CCN1CCOCC2(C1)CN(C(=O)c1c(C)noc1C)CCO2` (stereo not given), the “Percent Effect” value is reported as 103.8%.
With `Cc1ccc(OCC(=O)N2CCN[C@H]3CS(=O)(=O)C[C@H]32)cn1` the “Percent Effect” value was -8.198%.
With `CCN1CCC2(CC1)CC(Nc1ncccn1)CO2` (stereo not given) the “Percent Effect” value was -3.551%.
For `Cc1ccc(N2CCCN(C(=O)c3cn(C)c4ccccc34)CC2)nn1`, the “Percent Effect” value was 7.774%.
With `CC(C)N1CCO[C@H]2CN(C(=O)Cc3ccsc3)C[C@H]21.O=C(O)C(F)(F)F` the “Percent Effect” value was 16.26%.
`CC(C)=CCN1C[C@H]2CC[C@@H]1CN(S(=O)(=O)c1cccnc1)C2` was tested, and the “Percent Effect” value was -24.05%.
For `CN(CCc1ccccc1)Cc1c(C2CC2)[nH]c2ncccc12`, the “Percent Effect” value was 128%.
With `CC(C)=CCN1C[C@H]2CC[C@@H]1CN(C(=O)c1c[nH]c(=O)c(Cl)c1)C2` the “Percent Effect” value was -5.36%.
For `CN(C)C(=O)[C@@H]1CC[C@@H]2[C@@H](CCN2Cc2ccccn2)O1.O=C(O)C(F)(F)F.O=C(O)C(F)(F)F`, the “Percent Effect” value was -15.27%.
In the case of `COc1cc(CNC(C)Cn2cccn2)cc(OC)c1` (stereo not given), the “Percent Effect” value is reported as 102.9%.
In the case of `CN(C)[C@@H]1CN(Cc2cnn(C)c2)[C@@H]2COC[C@H]12.O=C(O)C(F)(F)F.O=C(O)C(F)(F)F.O=C(O)C(F)(F)F`, the “Percent Effect” value is reported as -10.13%.
With `O=C(O)C(F)(F)F.O=C(O)C(F)(F)F.O=C1CO[C@@H]2CN(Cc3cccs3)C[C@H]2N1Cc1ccncc1` the “Percent Effect” value was -4.405%.
With `OCCN1CCC(F)(F)C2(CCN(c3cccnc3)C2)C1` (stereo not given) the “Percent Effect” value was 103.9%.
For `O=C(C1CCCCC1)N1CCC2(CC1)OCCO2`, the “Percent Effect” value was 92.72%.
For `N#Cc1cccnc1NCCNC(=O)N1CCN2CCCCC2C1` (stereo not given), the “Percent Effect” value was -6.324%.
In the case of `O=C(O)C(F)(F)F.O=S1(=O)NCC2(CCNCC2)COc2ccccc21`, the “Percent Effect” value is reported as -6.327%.
In the case of `CC1(C)C(C(=O)NCCC2CN(Cc3c[nH]cn3)CCO2)C1(C)C` (stereo not given), the “Percent Effect” value is reported as -1.625%.
`Cc1noc(C)c1CN1CCOC2(CCCN(c3nccs3)C2)C1` (stereo not given) was tested, and the “Percent Effect” value was -30.09%.
For `CN1CCN2C(=O)N(C3CCCCC3)C[C@H]2C1`, the “Percent Effect” value was -7.779%.
In the case of `Fc1cnc(N2CCCC3(CN(Cc4cccs4)CCO3)C2)nc1.O=C(O)C(F)(F)F` (stereo not given), the “Percent Effect” value is reported as 111.6%.
With `c1cc([C@H]2C[C@@H]3CCN(Cc4nccs4)C[C@H]3O2)ncn1` the “Percent Effect” value was -0.9402%.
With `Cc1noc(C)c1C(=O)N1CCOC2(COCCN(C(C)C)C2)C1.O=C(O)C(F)(F)F` (stereo not given) the “Percent Effect” value was 90.48%.
In the case of `COc1ncc(CN2CCC3(CCCN(CC4CCC4)C3)C2)cn1` (stereo not given), the “Percent Effect” value is reported as 83.26%.
In the case of `CC(C)(C)n1ncc2c1NC(=O)CSC2c1ccsc1` (stereo not given), the “Percent Effect” value is reported as 129%.
With `c1ccc(COC[C@@]23CCC[C@@H]2CN(Cc2ccccn2)C3)nc1` the “Percent Effect” value was -0.5697%.
`CC(Cn1cccn1)NCCS(=O)(=O)c1ccccc1` (stereo not given) was tested, and the “Percent Effect” value was -1.056%.
`O=C(c1ncccn1)N1C[C@@H]2CN(CC3CC3)CCO[C@@H]2C1` was tested, and the “Percent Effect” value was -1.954%.
With `CC(C)N1C(=O)C2(CCN(C)CC2)c2cc(F)ccc21.Cl` the “Percent Effect” value was -32.23%.
In the case of `Cc1cccc(C(=O)N2C[C@@H]3OCCN(C(C)C)[C@@H]3C2)n1`, the “Percent Effect” value is reported as -13.51%.
`Cc1cc(C)c(CNc2cnc3ccccc3n2)c(=O)[nH]1` was tested, and the “Percent Effect” value was 10.07%.
In the case of `CC(C)(C)CC(=O)N1C[C@@H]2C[C@H]1CN2.Cl`, the “Percent Effect” value is reported as -16.89%.
`COCCN1C[C@H]2[C@@H](C1)N(C(=O)COc1ccccc1)CC[C@H]2OC` was tested, and the “Percent Effect” value was 0.3223%.
For `Cl.O=C(NCC1CCC2(CCNCC2)O1)C1CC1` (stereo not given), the “Percent Effect” value was -17.62%.
For `Cc1ccccc1CC(=O)N1C[C@@H](O)[C@H](N2CCC(F)(F)CC2)C1`, the “Percent Effect” value was 138.7%.
For `CC(C)CN1CCC2(CC1)C(=O)Nc1ccc(C(=O)NC(C)C)cc12.O=C(O)C(F)(F)F`, the “Percent Effect” value was 99.87%.
`COCCN1CCC12CCN(c1ncccn1)C2.O=C(O)C(F)(F)F` (stereo not given) was tested, and the “Percent Effect” value was -0.9151%.
With `CCOc1ncccc1C(=O)N1CCN(C)C2(CCN(C)CC2)C1` the “Percent Effect” value was -9.489%.
In the case of `CC(C)NC(=O)c1ccc2c(c1)C1(CCN(C(C)C)CC1)C(=O)N2.O=C(O)C(F)(F)F`, the “Percent Effect” value is reported as 106.4%.
With `Cc1nn(C)c2ncc(S(=O)(=O)N3CCCN4CCCC4C3)cc12` (stereo not given) the “Percent Effect” value was -8.04%.
With `CCCSCC(=O)N1C[C@H]2CC[C@@H]1CN(Cc1cccnc1)C2` the “Percent Effect” value was -15.35%.
In the case of `COc1ccc2ncn(Cc3ncc[nH]3)c(=O)c2c1`, the “Percent Effect” value is reported as 121%.
With `CC(C)N1CCc2c(CN(C)Cc3ccco3)cncc2C1.Cl.Cl.Cl` the “Percent Effect” value was 5.952%.
`Cn1ccnc1CN1CCN2C[C@H](Oc3cncnc3)C[C@H]2C1.O=C(O)C(F)(F)F.O=C(O)C(F)(F)F` was tested, and the “Percent Effect” value was -0.7067%.
For `Cc1cccnc1CC(C)NC1Cc2ccccc2C1` (stereo not given), the “Percent Effect” value was -26.27%.
In the case of `c1cc(CN2CC[C@H]3C[C@H](c4nc(C5CC5)cs4)O[C@@H]3C2)ccn1`, the “Percent Effect” value is reported as 0.1706%.
For `COCCN1C[C@@H](C)[C@@]2(COCCN(C(=O)c3ccncc3)C2)C1.O=C(O)C(F)(F)F.O=C(O)C(F)(F)F`, the “Percent Effect” value was 2.912%.
For `CCn1ccnc1CN1CCCN(C(=O)Cc2csc(C)n2)CC1`, the “Percent Effect” value was 120.7%.
For `O=C(C1CCC1)N1CC[C@]2(O)CCN(Cc3ncccn3)C[C@@H]2C1`, the “Percent Effect” value was 9.794%.
With `O=S1(=O)CCC(n2cc(C3=CCN(CCn4cccc4)CC3)cn2)C1` (stereo not given) the “Percent Effect” value was -6.845%.
With `Cc1nocc1C(=O)N1CCOC2(COCCN(C(C)C)C2)C1.O=C(O)C(F)(F)F` (stereo not given) the “Percent Effect” value was 91.68%.
For `COc1ccc(CCN)cc1-c1ccc(O)cc1`, the “Percent Effect” value was -1.441%.
For `Cc1ccccc1-n1cc(C2=CCN(CCN3CCOCC3)CC2)cn1`, the “Percent Effect” value was -7.999%.
For `CC(=O)N1CCN([C@@H]2CN(C(=O)Cc3ccccc3C)C[C@H]2O)CC1`, the “Percent Effect” value was 157.7%.
With `Cc1noc(C)c1CN1CCOC2(CCCN(c3nncs3)C2)C1.O=C(O)C(F)(F)F` (stereo not given) the “Percent Effect” value was -6.2%.
`CCc1ncc(CN(CCc2ccccc2)Cc2cccs2)cn1.O=C(O)CC(O)(CC(=O)O)C(=O)O` was tested, and the “Percent Effect” value was 50.24%.
In the case of `COCc1cncc2c1CCN(Cc1cnn(C)c1)C2.O=C(O)C(F)(F)F.O=C(O)C(F)(F)F`, the “Percent Effect” value is reported as 0.729%.
In the case of `O=C(c1ccc(C2CCCN2)s1)N1CCN2CCC1CC2` (stereo not given), the “Percent Effect” value is reported as 11.12%.
In the case of `CC(c1ccc(F)cc1)N1CCN(Cc2ccc(C#N)cc2)CC1` (stereo not given), the “Percent Effect” value is reported as 26.99%.
In the case of `COc1ccc(CCN)cc1-c1ccc(C(N)=O)cc1`, the “Percent Effect” value is reported as -8.06%.
`Cc1cc(N2CCCC2c2cccnc2)nc(C)n1` (stereo not given) was tested, and the “Percent Effect” value was -8.687%.
With `CC(C)N1[C@H](Cn2cncn2)C[C@@H]2CNCC[C@@H]21.Cl.Cl` the “Percent Effect” value was -6.101%.
In the case of `CN(C(=O)Cc1ccn(C)c1)C1CCCN(C2Cc3ccccc3C2)C1` (stereo not given), the “Percent Effect” value is reported as -11.39%.
`Fc1cnc(N2CCCC3(CCN(Cc4ccsc4)C3)C2)nc1.O=C(O)C(F)(F)F.O=C(O)C(F)(F)F` (stereo not given) was tested, and the “Percent Effect” value was -8.586%.
`Cl.O=C(C1CC=CC1)N1CCC2(CC1)CNCCO2` was tested, and the “Percent Effect” value was -11.15%.
For `Cc1cccc(-n2nnnc2C2(NCc3ccco3)CCCCC2)c1`, the “Percent Effect” value was 79.56%.
`CC(=O)N1C[C@H]2CNC[C@@]2(C(=O)NCCCOc2cccnc2)C1` was tested, and the “Percent Effect” value was -25.71%.
`CC(=O)NC(C)C(=O)NCc1ccc(N2CCNC(=O)C2)cc1` (stereo not given) was tested, and the “Percent Effect” value was 100.5%.
`CC(=O)c1cn(CC(=O)N2CCC3(CC2)OCCO3)c2ccccc12` was tested, and the “Percent Effect” value was -19.35%.
For `CC(C(=O)N(C)C)N1CCCN(C(=O)Oc2ccccc2)CC1` (stereo not given), the “Percent Effect” value was -7.894%.
With `COCCn1cc(C(=O)NCCS(N)(=O)=O)c2ccccc21` the “Percent Effect” value was 11.42%.
For `CC(Cn1ccnc1)NS(=O)(=O)c1ccc(C#N)c(Cl)c1` (stereo not given), the “Percent Effect” value was 2.375%.
